Experimental findings from PubChem BioAssay (EPA / NIEHS) are described below.

Structures are written as SMILES. Inconclusive results are not listed. Some structures have more than one record in an assay (separate samples or runs), and their calls can disagree. Calls of active or inactive are those of the source. The calls were made as follows: active = hit-call score of the fitted dose curve at least 0.9, where 1 is the maximum; inconclusive = response in the unintended direction; inactive = score below 0.9.

The target in assay [1] is Cellular tumor antigen p53 (Homo sapiens) (UniProt P04637). Put plainly: TOX21_p53_BLA_p2_ratio: Tox21 HCT-116 p53 Agonism Beta-lactamase Assay, Ratio, Phase 2 (AID 2283592). The gist of the method: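 Read-out is the blue/green (460/530 nm, 405 nm excitation) ratio after 2 h CCF4-AM loading, fitted as gain versus DMSO. Compounds, pinned at 217-fold dilution from DMSO stocks, stayed 16 h on HCT-116 beta-lactamase reporter cells seeded 5 h earlier.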
Sequence of Cellular tumor antigen p53 (Homo sapiens) (P04637 whole entry, looked up): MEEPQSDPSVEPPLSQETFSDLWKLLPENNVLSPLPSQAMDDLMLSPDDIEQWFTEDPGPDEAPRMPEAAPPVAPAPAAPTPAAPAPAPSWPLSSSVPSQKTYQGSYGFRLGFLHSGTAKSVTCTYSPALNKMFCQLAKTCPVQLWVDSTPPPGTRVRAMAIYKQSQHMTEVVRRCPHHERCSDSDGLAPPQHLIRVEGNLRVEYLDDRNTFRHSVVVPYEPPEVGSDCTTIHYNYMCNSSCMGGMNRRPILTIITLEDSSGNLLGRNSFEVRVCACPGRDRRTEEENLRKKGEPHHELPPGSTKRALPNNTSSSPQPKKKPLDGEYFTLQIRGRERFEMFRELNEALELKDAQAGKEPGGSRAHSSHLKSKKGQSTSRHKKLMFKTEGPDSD

Assay [2] shares this target. Kind of assay: TOX21_p53_BLA_p3_ratio: Tox21 HCT-116 p53 Agonism Beta-lactamase Assay, Ratio, Phase 3 (AID 2283596). The gist of the method: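 Cells were seeded at 4000/well, rested 5 h at 37C, then dosed with DMSO compound solutions (217-fold dilution) for 16 h. CCF4-AM substrate was loaded for 2 h at room temperature, and the 460/530 nm emission ratio was fitted for gain of signal versus DMSO.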

Assay [3] can be described thus: TOX21_p53_BLA_p4_viability: Viability Assessment in the Tox21 HCT-116 p53 Agonism Beta-lactamase Assay, Phase 4 (AID 2283597).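 Also: hits lower the luminescence signal meaning cytotoxicity.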 The gist of the method:
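Cytotoxicity as reduced cellular ATP (CellTiter-Glo luminescence, 30 min room temperature), measured in the same wells following the CCF4 FRET p53 reading. Human HCT-116 cells received compounds in DMSO (217-fold dilution) for 16 h.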

Assay [4] has as its target Cellular tumor antigen p53 (Homo sapiens) (UniProt P04637). Kind of assay: TOX21_p53_BLA_p4_ratio: Tox21 HCT-116 p53 Agonism Beta-lactamase Assay, Ratio, Phase 4 (AID 2283601). The gist of the method:
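HCT-116 p53 beta-lactamase reporter cells (4000/well) preincubated 5 h, then compound (217-fold dilution of DMSO stock) for 16 h at 37C. CCF4-AM substrate added 2 h at room temperature; 460/530 nm emission ratio fitted upward versus DMSO.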

Assay [5] is described as follows: TOX21_p53_BLA_p3_viability: Viability Assessment in the Tox21 HCT-116 p53 Agonism Beta-lactamase Assay, Phase 3 (AID 2283593).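 Also: cells exposed to compound for 16 h before reading.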 In outline:
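HCT116 cells, 4000/well, dosed 5 h after plating by pin transfer (217-fold dilution from DMSO stock) and incubated 16 h at 37C, 5% CO2. Viability read as ATP luminescence with CellTiter-Glo after 30 min at room temperature.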

Assay [6] deals with Cellular tumor antigen p53 (Homo sapiens) (UniProt P04637). Put plainly: TOX21_p53_BLA_p5_ratio: Tox21 HCT-116 p53 Agonism Beta-lactamase Assay, Ratio, Phase 5 (AID 2283599). In outline: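 HCT-116 p53-bla cells (4000/well) plated 5 h, dosed with compound (217-fold DMSO dilution) for 16 h at 37 C; CCF4-AM substrate 2 h at room temperature. Activity is the 460/530 nm emission ratio (405 nm excitation), fitted in gain-of-signal direction versus DMSO.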

Assay [7] in a line: TOX21_p53_BLA_p5_viability: Viability Assessment in the Tox21 HCT-116 p53 Agonism Beta-lactamase Assay, Phase 5 (AID 2283600). The gist of the method: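 Viability came from CellTiter-Glo ATP luminescence, read after 30 min at room temperature. Before this, HCT-116 p53-bla cells (4000/well) had 16 hours of compound exposure at 37C, with DMSO stocks diluted 217-fold on transfer.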

Assay [8] deals with PGR (gene 5241) (UniProt P06401). Put plainly: TOX21_PR_BLA_Followup_Antagonist_ratio: Tox21 HEK293 Progesterone Receptor (PR) Antagonism Beta-lactamase Follow-Up Assay, Ratio (AID 2283934).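 Also: PR-UAS-bla HEK293T cells stimulated with 1 nM R5020 agonist for 16 hr.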 The gist of the method:
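Readout is the blue/green (ch2/ch1) substrate cleavage ratio after 2 hours at room temperature, following 16 hr co-treatment of PR-bla HEK293T cells with compound and 1nM promegestone. Multiplexed CellTiter-Glo viability flags cytotoxicity; DMSO baseline.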

Assay [9] can be described thus: TOX21_PR_BLA_Followup_Agonist_viability: Viability Assessment in the Tox21 HEK293 Progesterone Receptor (PR) Agonism Beta-lactamase Follow-Up Assay (AID 2283935).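 Also: signal loss means lower viability so actives are cytotoxic.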 In outline:
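Run multiplexed with the beta-lactamase FRET read, this endpoint measures ATP by CellTiter-Glo luminescence (30 min, room temperature). PR-UAS-bla HEK293T cells received compound 6 hr after plating and were then incubated 16 hr at 37C in 2% stripped serum.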

Assay [10] in a line: TOX21_PR_BLA_Followup_Antagonist_viability: Viability Assessment in the Tox21 HEK293 Progesterone Receptor (PR) Antagonism Beta-lactamase Follow-Up Assay (AID 2283936).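 Also: cells exposed to compound with R5020 agonist for 16 h; hits lower the luminescence signal meaning cytotoxicity.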 In outline: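 PR-UAS-bla HEK293T cells in medium with 2% charcoal-stripped FBS were treated with compounds plus R5020 for 16 hr at 37C. After the beta-lactamase read, CellTiter-Glo was added to the same wells and luminescence read after 30 min at room temperature.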

Assay [11] addresses PGR (gene 5241) (UniProt P06401). Kind of assay: TOX21_PR_LUC_Followup_Antagonist: Tox21 HEK293 Progesterone Receptor (PR) Antagonism Luciferase Follow-Up Assay (AID 2283938).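 Also: curve fitted upward as signal gain over DMSO baseline despite antagonist label.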 In outline: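 Luminescence from ONE-Glo was measured 30 min after reagent addition, following 16 h exposure of HEK293-PR-A-luc cells (3,000/well, plated 5 h earlier) to DMSO-dissolved compounds at 37C; DMSO served as baseline.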

Assay [12] can be described thus: TOX21_PR_LUC_Followup_Antagonist_viability: Viability Assessment in the Tox21 HEK293 Progesterone Receptor (PR) Antagonism Luciferase Follow-Up Assay (AID 2283940). In outline:
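Viability counter-readout: cellular ATP measured by luciferase luminescence after 16 h compound exposure at 37C of HEK293-PR-A-luc cells, which had been cultured in charcoal-stripped serum and seeded 5 h beforehand.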

Assay [13] in a line: TOX21_PR_LUC_Followup_Agonist_viability: Viability Assessment in the Tox21 HEK293 Progesterone Receptor (PR) Agonism Luciferase Follow-Up Assay (AID 2283941).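 Also: loss of signal means cytotoxicity so actives lower viability.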 In outline: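 Cytotoxicity counter-readout in the PR-A luciferase reporter line HEK293, with 16 h compound exposure at 37C after cells were cultured in charcoal-stripped serum. Cellular ATP quantified by CellTiter-Glo luminescence.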

Sequence of PGR (gene 5241) (P06401 whole entry, looked up): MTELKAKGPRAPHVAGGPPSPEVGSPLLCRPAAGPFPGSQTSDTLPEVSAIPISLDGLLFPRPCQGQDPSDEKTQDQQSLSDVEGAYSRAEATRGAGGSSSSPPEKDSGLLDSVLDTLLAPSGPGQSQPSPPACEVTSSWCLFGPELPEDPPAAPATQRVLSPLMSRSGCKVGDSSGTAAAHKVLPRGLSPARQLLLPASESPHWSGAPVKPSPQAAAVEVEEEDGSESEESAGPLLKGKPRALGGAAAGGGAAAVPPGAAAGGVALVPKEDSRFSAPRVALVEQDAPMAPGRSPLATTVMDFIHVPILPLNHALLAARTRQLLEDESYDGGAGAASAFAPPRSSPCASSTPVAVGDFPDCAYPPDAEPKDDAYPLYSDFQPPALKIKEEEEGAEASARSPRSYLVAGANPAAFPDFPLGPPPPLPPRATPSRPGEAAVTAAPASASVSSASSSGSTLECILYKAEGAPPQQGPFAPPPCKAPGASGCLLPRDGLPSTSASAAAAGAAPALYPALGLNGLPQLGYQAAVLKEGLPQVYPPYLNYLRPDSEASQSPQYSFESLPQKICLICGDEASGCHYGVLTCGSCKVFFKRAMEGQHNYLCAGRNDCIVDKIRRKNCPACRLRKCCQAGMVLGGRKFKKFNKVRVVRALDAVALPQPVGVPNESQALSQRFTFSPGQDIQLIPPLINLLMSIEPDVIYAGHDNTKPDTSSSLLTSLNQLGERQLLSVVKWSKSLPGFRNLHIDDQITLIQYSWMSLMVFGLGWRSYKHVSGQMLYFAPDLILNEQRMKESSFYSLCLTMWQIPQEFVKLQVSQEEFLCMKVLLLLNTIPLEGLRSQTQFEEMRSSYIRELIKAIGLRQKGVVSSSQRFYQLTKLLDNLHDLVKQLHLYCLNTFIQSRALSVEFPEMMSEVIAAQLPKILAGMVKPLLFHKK

In the case of `C[C@]12CC[C@H]3[C@@H](CCC4=C(O)C(=O)CC[C@@H]43)[C@@H]1CC[C@@H]2OC(=O)CCC1CCCC1`, the result in assay [1], in assay [2], in assay [3] and in assay [4] was inactive.
`[S]=[Sb](=[S])[S][Sb](=[S])=[S]`: the result in assay [1], in assay [5], in assay [6], in assay [7] and in [4] was inactive.
For the molecule `[Cl][Sn]([Cl])([Cl])[Cl]`, the result in assay [1], in [2], in assay [3], in [6], in [7] and in assay [4] was inactive.
As for `CN1C(=O)CN=C(c2ccccc2)c2cc([N+](=O)[O-])ccc21`, the outcome in assay [1], in [2], in [3], in assay [6] and in assay [7] was inactive.
Regarding `C[C@H]1CCC[C@H](O)CCCCCc2cc(O)cc(O)c2C(=O)O1`, the outcome in assay [1], in assay [2], in assay [6], in [7], in [4] and in assay [9] was inactive. Moreover, the molecule was classed as inactive in assay [10], in assay [12] and in assay [13]. In addition, the half-maximal activity concentration (AC50) in [2] is 74.2 µM (active); in the assay with PGR (gene 5241) [8], 4.51 µM (active); with PGR (gene 5241) [11], 10.1 µM (active).
Consider `NC1=NC(=O)N2CC12` (configuration not stated), for which the outcome in assay [1], in assay [2], in assay [3], in assay [6] and in assay [4] was inactive.
For `C[C@@H]([C@H](O)c1ccccc1)N(C)C`, the outcome in assay [1], in assay [2], in [3], in [6], in assay [7] and in [4] was inactive.
On to `[O-][Br+2]([O-])O`, for which the result in [1], in assay [2], in assay [3] and in assay [4] was inactive.
